# Data published in PMC8384837, “Expanding the binding specificity for RNA recognition by a PUF domain”.
# Substitutions are numbered along the chain they refer to.
# Columns and labels:
# Test in all cases: yeast three-hybrid, YBZ-1, SC-Leu-His + 0.5 mM 3-AT, 4 days
# Conditions in all cases: tags: N-Gal4 AD-HA kept; label: inside an RPR1-promoter hybrid RNA with tandem MS2 sites; ssRNA
# [1] = target: PUM1 PUF domain R4-GHW (Homo sapiens, UniProt Q14671 828-1176, N971G;Q975W)
# How it was run: (§1)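 Each repeat of the Pumilio-1 PUF domain was randomized at its three base-contacting residues, and these libraries were co-expressed from a centromeric plasmid with matching RNA elements in strain YBZ-1. After four days on SC-Leu (input) or SC-Leu-His + 0.5 mM 3-AT (selection), the repeat regions were PCR-amplified and Illumina-sequenced. The interaction score compares variant frequency between input and selection as a log change, computed in log2 with a pseudocount of 1 for absent variants.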
# [2] = target: PUM1 PUF domain R4-WGV (Homo sapiens, UniProt Q14671 828-1176, N971W;H972G;Q975V)
# How it was run: as §1
# [3] = target: T1, PUM1 PUF domain R1-QFR R2-VFQ R6-SWD (Homo sapiens, UniProt Q14671 828-1176, S863Q;R864F;Q867R;N899V;Y900F;N1043S;Y1044W;Q1047D)
# T1 sequence: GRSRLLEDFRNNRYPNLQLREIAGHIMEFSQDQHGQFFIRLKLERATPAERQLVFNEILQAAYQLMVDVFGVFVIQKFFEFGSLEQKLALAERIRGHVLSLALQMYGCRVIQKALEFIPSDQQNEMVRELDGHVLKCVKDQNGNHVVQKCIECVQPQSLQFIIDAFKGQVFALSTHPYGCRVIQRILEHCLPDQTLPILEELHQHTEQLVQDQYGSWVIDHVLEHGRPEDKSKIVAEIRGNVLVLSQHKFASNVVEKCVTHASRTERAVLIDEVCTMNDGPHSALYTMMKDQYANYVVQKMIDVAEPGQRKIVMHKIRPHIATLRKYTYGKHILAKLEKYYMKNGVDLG
# How it was run: as §1
# [4] = target: PUM1 PUF domain R4-CMN (Homo sapiens, UniProt Q14671 828-1176, N971C;H972M;Q975N)
# How it was run: as §1
# [5] = target: T2, PUM1 PUF domain R6-RYG (Homo sapiens, UniProt Q14671 828-1176, N1043R;Q1047G)
# T2 sequence: T1 sequence with Q36S, F37R, R40Q, V72N, F73Y, S216R, W217Y, D220G
# How it was run: as §1
# [6] = target: PUM1 PUF domain R8-RRY (Homo sapiens, UniProt Q14671 828-1176, N1122R;Y1123R;Q1126Y)
# How it was run: as §1
# [7] = target: T3, PUM1 PUF domain R6-DWG (Homo sapiens, UniProt Q14671 828-1176, N1043D;Y1044W;Q1047G)
# T3 sequence: T1 sequence with Q36S, F37R, R40Q, V72N, F73Y, S216D, D220G
# How it was run: as §1
# [8] = target: PUM1 PUF domain R7-LYW (Homo sapiens, UniProt Q14671 828-1176, S1079L;N1080Y;E1083W)
# How it was run: as §1
# [9] = target: PUM1 PUF domain R2-KLV (Homo sapiens, UniProt Q14671 828-1176, N899K;Y900L;Q903V)
# How it was run: as §1
# [10] = target: T4, PUM1 PUF domain R6-AWV (Homo sapiens, UniProt Q14671 828-1176, N1043A;Y1044W;Q1047V)
# T4 sequence: T1 sequence with Q36S, F37R, R40Q, V72N, F73Y, S216A, D220V
# How it was run: as §1
sequence,measurement,setting,value
GGCUAGAACUAGUGGAUCCCCCGGCGCCCGGCGGCUCGAGCCCGGGUAAGUGUAUAUAGUCUGCAUGCCGCCGGGCGCCAUGCCUGCAGGUCGACUCUAGAAAACAUG,binding signal,[1],4.35 log2 enrichment (interaction score)
same,binding signal,[2],3.61 log2 enrichment (interaction score)
GGCUAGAACUAGUGGAUCCCCCGGCGCCCGGCGGCUCGAGCCCGGGUAAGUGGAAAACGUCUGCAUGCCGCCGGGCGCCAUGCCUGCAGGUCGACUCUAGAAAACAUG,binding signal,[3],5 log2 enrichment (interaction score)
GGCUAGAACUAGUGGAUCCCCCGGCGCCCGGCGGCUCGAGCCCGGGUAAGUGUAAAUAGUCUGCAUGCCGCCGGGCGCCAUGCCUGCAGGUCGACUCUAGAAAACAUG,binding signal,[1],5.62 log2 enrichment (interaction score)
same,binding signal,[4],3.59 log2 enrichment (interaction score)
same,binding signal,[5],2.84 log2 enrichment (interaction score)
same,binding signal,[6],0.87 log2 enrichment (interaction score)
same,binding signal,[2],3.11 log2 enrichment (interaction score)
same,binding signal,[7],4.07 log2 enrichment (interaction score)
GGCUAGAACUAGUGGAUCCCCCGGCGCCCGGCGGCUCGAGCCCGGGUAAGUUUAAAUAGUCUGCAUGCCGCCGGGCGCCAUGCCUGCAGGUCGACUCUAGAAAACAUG,binding signal,[8],4.45 log2 enrichment (interaction score)
GGCUAGAACUAGUGGAUCCCCCGGCGCCCGGCGGCUCGAGCCCGGGUAAGUGUAAAGAGUCUGCAUGCCGCCGGGCGCCAUGCCUGCAGGUCGACUCUAGAAAACAUG,binding signal,[9],6.33 log2 enrichment (interaction score)
GGCUAGAACUAGUGGAUCCCCCGGCGCCCGGCGGCUCGAGCCCGGGUAAGCGUAAAUAGUCUGCAUGCCGCCGGGCGCCAUGCCUGCAGGUCGACUCUAGAAAACAUG,binding signal,[6],2.72 log2 enrichment (interaction score)
GGCUAGAACUAGUGGAUCCCCCGGCGCCCGGCGGCUCGAGCCCGGGUAAGUGUACAUAGUCUGCAUGCCGCCGGGCGCCAUGCCUGCAGGUCGACUCUAGAAAACAUG,binding signal,[1],4.34 log2 enrichment (interaction score)
same,binding signal,[2],3.2 log2 enrichment (interaction score)
GGCUAGAACUAGUGGAUCCCCCGGCGCCCGGCGGCUCGAGCCCGGGUAAGUGAAAAUAGUCUGCAUGCCGCCGGGCGCCAUGCCUGCAGGUCGACUCUAGAAAACAUG,binding signal,[5],0.78 log2 enrichment (interaction score)
same,binding signal,[10],2.78 log2 enrichment (interaction score)
